We go through five compounds from PubChem BioAssay.

The structures appear in SMILES notation. Calls of active or inactive are those of the source.

One experiment deals with Albumin (Bos taurus) (UniProt P02769). Put plainly: compounds binding labelled BSA control protein – biochemical, small-molecule microarray, Alexa647 label, 635/667 nm fluorescence, artefact control for SMM control protein annotation, profiling panel (AID 1118).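 Note: score merges 667 nm emission intensity and signal-to-noise per printed compound spot.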 The settings on record: BSA-A647 binding, fluorescence 635 nm, higher = more signal.
Albumin (Bos taurus), sequence (P02769 whole entry, looked up): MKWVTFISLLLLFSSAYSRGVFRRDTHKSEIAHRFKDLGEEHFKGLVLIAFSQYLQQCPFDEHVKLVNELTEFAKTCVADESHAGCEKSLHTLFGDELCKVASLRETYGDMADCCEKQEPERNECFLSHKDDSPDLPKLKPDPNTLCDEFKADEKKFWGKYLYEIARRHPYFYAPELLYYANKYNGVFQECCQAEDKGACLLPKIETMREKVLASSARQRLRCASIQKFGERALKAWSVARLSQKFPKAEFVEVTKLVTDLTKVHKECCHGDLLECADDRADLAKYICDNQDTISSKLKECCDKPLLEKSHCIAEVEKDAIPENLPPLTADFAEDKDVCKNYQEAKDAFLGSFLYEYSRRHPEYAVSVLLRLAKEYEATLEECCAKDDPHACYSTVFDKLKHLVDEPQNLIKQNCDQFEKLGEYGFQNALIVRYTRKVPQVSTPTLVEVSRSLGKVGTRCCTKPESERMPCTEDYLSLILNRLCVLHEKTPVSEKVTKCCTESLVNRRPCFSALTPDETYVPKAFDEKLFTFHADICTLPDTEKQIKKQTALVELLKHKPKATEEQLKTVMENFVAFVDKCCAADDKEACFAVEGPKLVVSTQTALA
Experiment [1] is described as follows: probe aXIP binding to arrayed compounds – biochemical, NeuroSMM set, 635/667 nm fluorescence, primary screen (AID 1119).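 Note: probe is the protein aXip251-270 applied at 1 µg/mL to compound-printed slides; binding of probe to printed compounds measured as 667 nm fluorescence plus signal to noise.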 The settings on record: small-molecule microarray, higher = more signal, called active from +8 up or from −8 down.
Experiment [2] in a line: probe aNOTCH3 binding on compound microarray – biochemical, small-molecule microarray, 635/667 nm fluorescence, primary screen (AID 1120).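 Note: probe is a biotin-tagged antibody raised against NOTCH3 rather than NOTCH3 protein; score merges spot fluorescence near 667 nm with spot signal to noise.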 The conditions noted are these: higher = more signal.
Experiment [3] in a line: probe aNOTCH2 binding on compound microarray – biochemical, small-molecule microarray, 635/667 nm fluorescence, primary screen (AID 1121).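 Note: score merges feature fluorescence read at 667 nm with its signal to noise.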 The settings on record: higher = more signal.
Experiment [4] addresses Carbonic anhydrase 2 (Homo sapiens) (UniProt P00918). Put plainly: compounds binding carbonic anhydrase 2 – biochemical, small-molecule microarray, Alexa647-labelled CAII, profiling panel (AID 1122). The settings on record: CAII-A647 binding fluorescence, higher = more signal.
Experiment [5] in a line: COS7 lysate on small-molecule microarray, probe aHis, 635 nm (AID 1123).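 Note: z-score combines 667nm fluorescence intensity with signal-to-noise per printed compound spot.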 The conditions noted are these: COS7 cell lysate, fluorescence, higher = more signal.
A short description of experiment [6]: probe aLAP1 signal on lysate-treated microarray – cell lysate, small-molecule microarray, COS7 lysate, primary screen (AID 1124).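 Note: lysate comes from COS7 cells expressing LAP1 and is applied at 0.3 µg/mL; score merges spot fluorescence near 667 nm with signal-to-noise over triplicate slides.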 The conditions noted are these: probe aLAP1, fluorescence, higher = more signal.
A further experiment deals with Sam68 (KHDRBS1). Put plainly: compounds binding KHDRBS1 protein – biochemical, small-molecule microarray, 635 nm fluorescence, primary screen (AID 1125).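 Note: score merges 667 nm channel intensity with signal to noise over triplicate slides.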 The settings on record: higher = more signal.
The subject of experiment [7] is Chordin-like protein 2 (CHRDL2). Put plainly: compounds binding chordin-like 2 – biochemical, small-molecule microarray, 635 nm fluorescence, primary screen (AID 1126).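 Note: printed compound slides probed with Chrdl2 protein at 4 µg/mL for 1 h at 4 C; score merges 667 nm emission intensity with signal to noise over three replicate slides.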 The conditions noted are these: fluorescence 635 nm, higher = more signal.
Experiment [8] deals with Concanavalin-A (Canavalia ensiformis) (UniProt P02866). The experiment can be described thus: compounds binding concanavalin A lectin – biochemical, small-molecule microarray, Alexa647 label, 635 nm, artefact control for SMM control protein annotation, primary screen (AID 1127).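 Note: z combines 667 nm emission intensity with signal-to-noise across three replicate slides.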 The conditions noted are these: ConA-A647 binding fluorescence, higher = more signal.
Concanavalin-A (Canavalia ensiformis), sequence (P02866 whole entry, looked up): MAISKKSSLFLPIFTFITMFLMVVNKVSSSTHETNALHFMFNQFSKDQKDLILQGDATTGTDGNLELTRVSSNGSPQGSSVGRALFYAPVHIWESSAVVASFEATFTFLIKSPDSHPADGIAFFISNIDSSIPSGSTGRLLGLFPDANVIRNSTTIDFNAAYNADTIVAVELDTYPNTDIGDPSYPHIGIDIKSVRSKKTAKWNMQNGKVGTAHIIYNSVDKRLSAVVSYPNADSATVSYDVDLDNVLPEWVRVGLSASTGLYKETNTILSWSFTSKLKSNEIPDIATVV
The nature of experiment [9]: compounds binding Alexa647 anti-His antibody – biochemical, small-molecule microarray, 635 nm fluorescence, artefact control for SMM control protein annotation, primary screen (AID 1128).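 Note: score merges feature fluorescence with signal-to-noise for each printed compound spot.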 The settings on record: higher = more signal.
The test system of experiment [10] is Human papillomavirus type 1a E7 protein (residues 1-88). The experiment can be described thus: HPV1a E7 small-molecule binders, primary screen, biochemical, small-molecule microarray, residues 1-88, 635 nm (AID 1129). The conditions noted are these: small-molecule microarray binding, fluorescence 635 nm; higher = more signal.
The target of experiment [11] is Focal adhesion kinase 1 (Homo sapiens) (UniProt Q05397). Put plainly: PTK2 protein binding on printed compound slides – biochemical, small-molecule microarray, 635/667 nm fluorescence, BSA, DTT, primary screen (AID 1130).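 Note: composite of spot emission at 667 nm and signal to noise over triplicate slides.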 The settings on record: 635 nm fluorescence, higher = more signal.
Focal adhesion kinase 1 (Homo sapiens), sequence (Q05397 whole entry, looked up): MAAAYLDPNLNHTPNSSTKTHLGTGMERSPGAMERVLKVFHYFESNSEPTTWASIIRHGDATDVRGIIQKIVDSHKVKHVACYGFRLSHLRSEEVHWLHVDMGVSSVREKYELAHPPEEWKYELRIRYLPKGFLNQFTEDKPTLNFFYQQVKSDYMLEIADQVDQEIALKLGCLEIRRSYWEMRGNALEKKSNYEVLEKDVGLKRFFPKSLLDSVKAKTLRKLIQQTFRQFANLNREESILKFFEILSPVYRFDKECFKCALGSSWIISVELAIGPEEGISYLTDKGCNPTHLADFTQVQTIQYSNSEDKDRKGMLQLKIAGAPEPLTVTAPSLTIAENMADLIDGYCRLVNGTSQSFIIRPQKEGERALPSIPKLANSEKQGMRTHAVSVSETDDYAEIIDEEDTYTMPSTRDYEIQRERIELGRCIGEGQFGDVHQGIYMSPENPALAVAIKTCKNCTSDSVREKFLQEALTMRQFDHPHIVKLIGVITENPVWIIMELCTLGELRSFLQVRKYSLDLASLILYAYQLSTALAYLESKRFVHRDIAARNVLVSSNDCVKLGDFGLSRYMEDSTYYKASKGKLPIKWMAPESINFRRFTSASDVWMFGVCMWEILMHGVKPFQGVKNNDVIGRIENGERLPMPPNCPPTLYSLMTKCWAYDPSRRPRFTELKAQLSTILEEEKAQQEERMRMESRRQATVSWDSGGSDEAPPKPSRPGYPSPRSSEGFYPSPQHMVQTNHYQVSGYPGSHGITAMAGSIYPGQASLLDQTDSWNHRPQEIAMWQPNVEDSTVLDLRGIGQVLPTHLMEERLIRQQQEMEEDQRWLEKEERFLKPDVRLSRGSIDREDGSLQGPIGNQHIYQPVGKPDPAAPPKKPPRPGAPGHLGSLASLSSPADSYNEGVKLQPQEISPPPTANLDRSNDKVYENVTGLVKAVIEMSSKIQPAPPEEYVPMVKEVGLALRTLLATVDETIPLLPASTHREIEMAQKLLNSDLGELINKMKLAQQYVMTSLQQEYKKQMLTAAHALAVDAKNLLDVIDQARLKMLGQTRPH
Experiment [12] relates to Fibrinogen (Alexa647-labelled). The experiment can be described thus: Alexa647-fibrinogen binding to printed small molecules – biochemical, small-molecule microarray, 635/667 nm fluorescence, artefact control for SMM control-protein annotation, profiling panel (AID 1131).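 Note: z-score merges 667 nm fluorescence with per-spot signal-to-noise over triplicate slides.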 The conditions noted are these: fibrinogen-A647 binding fluorescence, higher = more signal.
Experiment [13] addresses Follistatin (Homo sapiens) (UniProt P19883). The experiment can be described thus: FST protein binding to printed compounds – biochemical, small-molecule microarray, 635/667 nm fluorescence, primary screen (AID 1132). The settings on record: 635 nm fluorescence, higher = more signal.
For experiment [14], the target named is Fibroblast growth factor 2 (Homo sapiens) (UniProt P09038). Put plainly: basic fibroblast growth factor binding to printed compounds – biochemical, small-molecule microarray, 635/667 nm fluorescence, primary screen (AID 1133). The conditions noted are these: FGF2, fluorescence 635/667, higher = more signal.
Fibroblast growth factor 2 (Homo sapiens), sequence (P09038 whole entry, looked up): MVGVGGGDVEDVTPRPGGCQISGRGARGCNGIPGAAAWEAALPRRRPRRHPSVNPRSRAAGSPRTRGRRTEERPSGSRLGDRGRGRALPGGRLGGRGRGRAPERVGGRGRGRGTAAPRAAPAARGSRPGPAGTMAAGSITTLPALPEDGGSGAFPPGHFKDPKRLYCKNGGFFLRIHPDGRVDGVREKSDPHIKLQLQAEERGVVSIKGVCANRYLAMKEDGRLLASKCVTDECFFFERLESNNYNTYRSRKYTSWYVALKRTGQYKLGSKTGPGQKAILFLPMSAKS
Experiment [15] is described as follows: JC-1 mitochondrial potential readout, lung cancer cells – cell-based, A549, JC-1 fluorescence, basal, 24 h, 100 nL, profiling panel (AID 1138).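 Note: A549 lung adenocarcinoma cells under basal conditions with no added stimulus; test concentration not given here.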 The settings on record: higher = more signal.
The subject of the next experiment is Lefty1. Put plainly: Lefty1 protein binding to printed compounds – biochemical, small-molecule microarray, 635/667 nm fluorescence, primary screen (AID 1139). The conditions noted are these: fluorescence 635/667, higher = more signal.
Experiment [16] deals with wheat germ agglutinin (Triticum aestivum), Alexa647-labelled. The experiment can be described thus: Alexa647-WGA lectin binding to printed small molecules – biochemical, small-molecule microarray, 635/667 nm fluorescence, artefact control for SMM control-protein annotation, profiling panel (AID 1140).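 Note: score merges 667 nm feature emission with signal to noise over triplicate slides.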 The settings on record: WGA-A647 binding, 635 nm fluorescence, higher = more signal.

The target in experiment [17] is Luciferin 4-monooxygenase (Photinus pyralis) (UniProt P08659). The experiment can be described thus: inhibition of purified Photinus pyralis luciferase – biochemical, luminescence, purified enzyme, 2006 set, primary screen (AID 1141).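 Note: cell-free assay with purified firefly luciferase at 100 ng per well in PBS; test concentration not given here.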 The conditions noted are these: purified firefly luciferase, SteadyGlo luminescence, 30 min; higher = more signal, called active from +8 up or from −8 down.
Luciferin 4-monooxygenase (Photinus pyralis), sequence (P08659 whole entry, looked up): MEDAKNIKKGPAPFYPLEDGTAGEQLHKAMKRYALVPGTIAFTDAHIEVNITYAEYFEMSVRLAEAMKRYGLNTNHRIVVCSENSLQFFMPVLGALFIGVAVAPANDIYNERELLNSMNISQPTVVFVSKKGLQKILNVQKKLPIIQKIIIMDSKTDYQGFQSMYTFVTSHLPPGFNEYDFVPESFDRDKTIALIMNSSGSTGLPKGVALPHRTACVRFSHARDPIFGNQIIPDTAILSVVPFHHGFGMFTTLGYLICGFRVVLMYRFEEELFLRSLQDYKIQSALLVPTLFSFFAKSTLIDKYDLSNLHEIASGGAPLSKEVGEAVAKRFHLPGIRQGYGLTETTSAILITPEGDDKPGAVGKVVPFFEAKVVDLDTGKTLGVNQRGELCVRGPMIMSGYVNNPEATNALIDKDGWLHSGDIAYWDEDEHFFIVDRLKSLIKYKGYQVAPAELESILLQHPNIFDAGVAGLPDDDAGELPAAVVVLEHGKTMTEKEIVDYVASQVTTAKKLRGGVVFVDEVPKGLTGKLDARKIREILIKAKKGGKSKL

Follistatin (Homo sapiens), sequence (P19883 whole entry, looked up): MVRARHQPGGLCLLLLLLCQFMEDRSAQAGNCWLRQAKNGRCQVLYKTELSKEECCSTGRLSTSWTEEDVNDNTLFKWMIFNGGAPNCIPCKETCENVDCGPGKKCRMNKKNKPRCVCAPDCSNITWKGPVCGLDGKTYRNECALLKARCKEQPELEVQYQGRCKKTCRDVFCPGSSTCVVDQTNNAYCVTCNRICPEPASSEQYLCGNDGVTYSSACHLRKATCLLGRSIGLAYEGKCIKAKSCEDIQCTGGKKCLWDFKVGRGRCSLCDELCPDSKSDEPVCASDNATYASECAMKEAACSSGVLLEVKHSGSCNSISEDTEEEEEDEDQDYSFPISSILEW

With `COC(=O)[C@@]1(Cc2ccc(F)cc2)[C@H]2c3cc(C(=O)N4CCCC4)n(CCc4ccc(OC)c(Br)c4)c3C[C@H]2CN1C(=O)c1ccccc1`, the composite z-score was 0.843 in the experiment with Albumin (Bos taurus); 0.591 in [2]; 0.323 in experiment [3]; 0.599 in [4]; 3.26 in experiment [5]; 0.987 in [6]. For the same compound, the composite z-score in the experiment on Sam68 (KHDRBS1) was 1.33; in experiment [7], -1.39; in experiment [8], 1.15; in [9] it was 2.45; in experiment [10] it was 1.22; in experiment [11] it was 1.32. Also, the composite z-score is 0.831 in [12]; 1.08 in [13]; -0.705 in experiment [14]; 0.265 in the experiment with Lefty1; 1.38 in experiment [16]. In addition, the composite Z-score in experiment [1] was -0.61 (inactive). In addition, the z-score was -1.58 in experiment [15] and -0.0863 (inactive) in [17].

`O=C1[C@H]2C=C(Br)[C@H](C[C@@H]2OCCOCCO)[C@@]12CO2`: the composite z-score in the experiment with Albumin (Bos taurus) was -0.335; in experiment [2], -0.105; in [3] it was -0.0418; in experiment [4], -0.122; in experiment [5], -0.146; in [6], 0.669. Also, the composite z-score was 0.421 in the experiment on Sam68 (KHDRBS1); 0.169 in experiment [7]; 0.393 in experiment [8]; 0.141 in experiment [9]; 0.314 in experiment [10]; -0.0415 in experiment [11]. The composite z-score in experiment [12] is 0.138; in experiment [13], -0.864; in experiment [14] it was 0.179; in the experiment with Lefty1 it was 0.199; in experiment [16] it was -0.0695. Further, the composite Z-score in experiment [1] was -0.0482 (inactive). Moreover, the z-score in experiment [15] was -0.271; in experiment [17], 0.582 (inactive).

Take `O=C1C[C@@](C(=O)O)(c2ccc([N+](=O)[O-])cc2)[C@@H](c2ccc(CO)cc2I)N1CC12CC3CC(CC(C3)C1)C2`: the composite z-score with Albumin (Bos taurus) is 0.776; in experiment [2] it was -0.132; in experiment [3] it was 0.0808; in experiment [4], 0.64; in [5], 1.63; in [6] it was 0.945. Further, the composite z-score was 0.993 with Sam68 (KHDRBS1); -1.42 in [7]; 1.09 in [8]; 0.829 in experiment [9]; 1.11 in [10]; 0.365 in [11]. For the same compound, the composite z-score in [12] is 0.607; in experiment [13], 0.348; in [14], -0.35; in the experiment with Lefty1, 0.665; in experiment [16], 1.03. For the same compound, in experiment [1], the composite Z-score was 0.235 (inactive). In addition, the values for the z-score in [15] and in experiment [17] were -1.1 and -0.869 (inactive), respectively.

Regarding `CCOC(=O)C1=CC[C@@H](c2cccc(Cl)c2)N(S(=O)(=O)c2ccc(C)cc2)[C@H]1c1ccc(C#N)cc1`, the composite z-score was determined as 1.01 in the experiment with Albumin (Bos taurus); 0.159 in [2]; 0.0747 in experiment [3]; 0.728 in experiment [4]; 2.86 in experiment [5]; 0.668 in experiment [6]. The composite z-score was 1.29 in the experiment with Sam68 (KHDRBS1); -0.0727 in [7]; 1.11 in experiment [8]; 0.931 in experiment [9]; 1.26 in [10]; 0.444 in experiment [11]. The composite z-score in [12] was found to be 0.716; in experiment [13] it was 0.938; in [14], 0.56; with Lefty1 it was 1.09; in experiment [16], 0.985. For the same compound, the composite Z-score in experiment [1] is 0.272 (inactive). The z-score is 1.22 in experiment [15] and 1.35 (inactive) in [17].

Consider `Cc1ccc(N2C(=O)c3ccccc3[C@](C)(C(=O)NCCN3CCOCC3)[C@@H]2c2ccc(CO)cc2)nc1`, for which the composite z-score in the experiment with Albumin (Bos taurus) is -0.657; in [2] it was -0.279; in experiment [3], -0.14; in [4], 0.494; in experiment [5], -0.0207; in experiment [6], 0.0322. Moreover, the composite z-score is -1.39 with Sam68 (KHDRBS1); -0.494 in experiment [7]; -0.828 in experiment [8]; 0.267 in [9]; -1.74 in experiment [10]; -1.16 in experiment [11]. The composite z-score is -1.02 in [12]; -0.419 in experiment [13]; -0.833 in experiment [14]; -1.26 in the experiment with Lefty1; -1.32 in experiment [16]. In addition, in experiment [1], the composite Z-score was -0.559 (inactive). Further, the values for the z-score in experiment [15] and in experiment [17] were -0.807 and 0.952 (inactive), respectively.
